The values that follow come from ChEMBL document CHEMBL4513216, “Probing the Open Global Health Chemical Diversity Library for Multistage-Active Starting Points for Next-Generation Antimalarials” (ACS Infect Dis, 2020).

Hit rate of the full screen: of about 69,000 compounds, about 8,600 (12%) showed an effect of 50% or more. This excerpt belongs to a sample that is enriched for strong results.

For the assay, the system named is Plasmodium berghei. In words: Screen against P. berghei liver stage (PbLuc), transformed with Luciferase, at 10uM. The format is functional, HepG2. Particulars: tested at 10 uM.
As for `Cn1cc(CN2CCC3(CC2)NC(=O)CC3c2ccncc2)cn1` (stereo not drawn), the INHIBITION was 14.6%. Under `CN1CCC2(CCN(S(=O)(=O)c3ccc(-c4cnco4)s3)CC2)C1` stands 28.4%; under `COCCC(Cc1cccc(Br)c1)C(=O)N(C)C` (stereo not drawn), -28.4%.

For `CC(C)CCN1CCC2(CCCN(c3nncs3)C2)C1` (stereo not drawn), the INHIBITION was found to be 4.1%. Take `CCC(NC(=O)c1cc(CC(C)C)nn1C)c1cc(C)ccn1` (stereo not drawn): the INHIBITION is -1.15%. Regarding `CC(C)c1cc(NCC2(CO)CCCC2)ncn1`, the INHIBITION is given as 44.3%. The same measure for `CC(=O)N1CCN(C(=O)CN2CCCC2c2c(C)nn(C)c2C)CC1` (stereo not drawn): 50.1%; for `CC(NC(=O)NCCn1ccnc1)c1ccc2c(c1)OCCCO2` (stereo not drawn): -9.37%; for `O=C(NCCc1cccs1)NCC(O)c1cccc(F)c1` (stereo not drawn): -54.4%. For `O=C(NC[C@H]1OC[C@@H](NC2CCOCC2)[C@@H]1O)Nc1ccccc1`, the INHIBITION was 51%.

Turning to `CC(C)N1CCC2(C=C(C(=O)N(C)C)c3ccccc32)CC1`, the INHIBITION is listed as -41.6%. As for `Cc1cnc(C(=O)N2CCCN(Cc3cnn(C(C)C)c3)CC2)cn1`, the INHIBITION is recorded as 9.06%. Under `CN(CCCNC(=O)N1CCCC1c1ccsc1)c1ccccn1` (stereo not drawn) stands 52%. `O=C(CC1CN(Cc2ccccc2)CCO1)NC1CCSCC1` (stereo not drawn): the INHIBITION is 35.1%. Regarding `COc1cc(C2CC(=O)Nc3c2nc2n3CCCC2)cc2c1OCO2` (stereo not drawn), the INHIBITION is recorded as 34%.

Turning to `O=C(CC1CC1)N1C[C@@H]2CCN(c3cccnc3)C[C@@H]2C1`, the INHIBITION was determined as 19.8%. Consider `O=C(COCC1CC1)Nc1ncn(CC(=O)N2CCCCCC2)n1`, for which the INHIBITION was found to be -32.4%. Take `O=C1CCC(CCC(=O)N2CCC2c2cccs2)=NN1` (stereo not drawn): the INHIBITION turned out to be 11.2%. Under `COc1cc(-c2cnnc(NCCSC)n2)cc(OC)c1OC` stands 52.2%; under `Cc1cccc(N(C)Cc2cc(=O)n3oc(C)cc3n2)c1`, 43.5%. For `Cc1nc(C2CCCN2C(=O)CC2CCCC2)ncc1C(N)=O` (stereo not drawn), the INHIBITION is on record as 17.1%.

As for `CC(=O)Nc1cccc(CN2CCN(C3=NCC(C)(C)S3)CC2)c1`, the INHIBITION is given as 42.1%. Under `Cn1cnnc1C1CCCN(C(=O)COc2ccccc2Cl)C1` (stereo not drawn) stands -37.7%; under `COc1ccccc1NC(=O)CCNC(=O)c1ccoc1`, -37.8%.

For `CNC(=O)CCS(=O)(=O)Cc1coc(-c2ccc(F)cc2)n1`, the INHIBITION is recorded as 7.43%. `Cc1nn(C)cc1C(=O)NCc1cc(N(C)C)nc2ccccc12`: the INHIBITION was found to be -17.8%.

On to `COC(=O)C(NC(=O)c1cc(C)ccc1C)c1cccnc1` (stereo not drawn), for which the INHIBITION was 32.2%. Under `NC(=O)C1CCN(C(=O)Cc2cnc(-c3c(Cl)cccc3Cl)s2)CC1` stands 37.9%; under `O=C(Nc1cccnc1)NC1(c2cccc(F)c2)CC1`, -2.39%; under `Cc1oc(-c2ccsc2)nc1CN1CC[C@@H]2CCCC[C@H]2C1`, 28.4%. As for `CNc1ccc(C(=O)N(C)Cc2ccc3ccccc3n2)cn1`, the INHIBITION was 69.7%. For `Cn1nccc1C(=O)N1CCOC(Cc2ccc(Cl)cc2)C1` (stereo not drawn), the INHIBITION amounted to 0.301%. On to `Cc1ccc(C2CCCCCN2C(=O)Nc2cn[nH]c2)o1` (stereo not drawn), for which the INHIBITION is reported as -22.05%.

Regarding `CC(C)Cc1nc(CN(C)CCOc2ccccc2F)no1`, the INHIBITION is reported as 34.7%. In the case of `Cc1ccccc1-n1cc(-c2ccnc(N[C@@H](CO)C(C)C)n2)cn1`, the INHIBITION is listed as 8.7%.

Turning to `CNc1cc2c(nn1)CCN(C(=O)c1cccc3c1OCCO3)C2`, the INHIBITION came to 51.1%. With `CC(=O)Nc1ncc(S(=O)(=O)N2CCOCC2)s1`, the INHIBITION is recorded as 21.7%. Take `CNC(=O)c1[nH]nc2ccc(I)cc12`: the INHIBITION turned out to be 77.7%.

On to `CC(=O)N1CC(C)CN(C(=O)c2cnccn2)c2ccccc21` (stereo not drawn), for which the INHIBITION is recorded as 60.7%.

As for `Cn1cccc1C(=O)N1CCCCC12CC(=O)N(c1cccnc1)C2` (stereo not drawn), the INHIBITION is on record as -80.2%.

On to `CCCS(=O)(=O)N1C[C@@H]2C[C@H](C(=O)Nc3cccnc3)[C@H](C1)O2`, for which the INHIBITION is 34.6%.

With `CN(C)CCn1ccnc1C1CCN(c2cc(N)nc(N)n2)CC1`, the INHIBITION is on record as 50.5%. For `CCC(=O)N1CC[C@H]2[C@H](C[C@@H](CN3CCCC3)N2c2nccs2)C1`, the INHIBITION was -0.284%. With `COCCNC(=O)CN1CCCC1c1c(C)nn(C)c1Cl` (stereo not drawn), the INHIBITION is listed as 36.1%. Under `COCCNC(=O)CN(C)Cc1ccc(F)cc1Cl` stands 52.2%; under `CNC(=O)CN1CCOCC2(CCCN(Cc3ccsc3)C2)C1` (stereo not drawn), -17.1%; under `Cc1noc(C)c1CN(Cc1ccccc1)C(C)C`, 60.2%. Consider `Cn1cc(N2CC3(CCN(CC4CCOCC4)CC3)OCC2=O)cn1`, for which the INHIBITION is given as -24.5%. `O=C(Nc1ccc(OC(F)F)cc1)N1CCC(c2nnc[nH]2)CC1`: the INHIBITION is 63.3%. Take `O=C(NCCc1ccccc1)NCCN1CCC(c2cccs2)CC1`: the INHIBITION was determined as 38%.

Take `O=C(c1ccc(-n2cccn2)nc1)N1CCCC(c2cnccn2)C1` (stereo not drawn): the INHIBITION is -50.3%.

For `CC(=O)N1C[C@@H](c2ccsc2)[C@@H]2CN(Cc3cccc(Cl)c3)CC[C@@H]21`, the INHIBITION is 65.5%. Turning to `Cc1cc(S(=O)(=O)N2CCC(S(C)(=O)=O)C2)ccc1F` (stereo not drawn), the INHIBITION is listed as 6.09%. The same measure for `CCCC1CCN(C(=O)c2coc(COc3ccc(OC)cc3)n2)C1` (stereo not drawn): 19.5%; for `COCCN1CCN(Cc2nc(-c3ccoc3)no2)CC1`: 31.1%; for `O=C(c1cc(F)cc(F)c1)N1CCC(O)(C(F)(F)F)CC1`: 25.4%.

On to `CN(C)CC1(O)CCN(C(=O)Cc2ccc3ccccc3c2)C1` (stereo not drawn), for which the INHIBITION is given as -37.7%. Consider `N#Cc1ncn(CCC(=O)Nc2ccccc2F)n1`, for which the INHIBITION is listed as -3.77%. On to `COc1ccccc1C(C)N(C)Cc1nc2c(cnn2C)c(=O)[nH]1` (stereo not drawn), for which the INHIBITION is given as -75.245%. For `COc1cc(CCC(=O)NC2CCN(C)CC2)ccc1OCC(F)(F)F`, the INHIBITION is recorded as -14.7%. As to `CC(C)n1cc(CN(Cc2ccc(F)cc2)CC2CCCO2)cn1` (stereo not drawn), the INHIBITION was determined as 18.4%. Regarding `FC(F)Oc1ccc(CNCc2cc(Cl)c3c(c2)OCO3)cc1`, the INHIBITION is on record as 24.6%. Take `COc1cc2cc(C(=O)NCCC(=O)O)n(C)c2c(OC)c1OC`: the INHIBITION is recorded as 11%. Under `O=c1[nH]cc(N2CCOCC2)c(=O)[nH]1` stands -56.8%; under `NC1CCN(c2nccn3c(=O)[nH]nc23)CC1`, 48.2%. On to `Cc1cc(CC(C)Nc2ncnc3cccc(F)c23)[nH]n1` (stereo not drawn), for which the INHIBITION came out at 19.3%. On to `COCCCNC(=O)CN(C)C(=O)c1ccccc1O`, for which the INHIBITION was determined as 20.4%. The same measure for `Cc1oncc1C(=O)N1CCC2(CC1)CN(S(C)(=O)=O)c1ccccc12`: -13.4%; for `Cc1nccn1CCCN1CCC(c2nccn2CC2CCC2)CC1`: 60.2%. Consider `CN1CCC(c2cccc(CCC(=O)NCC(N)=O)n2)CC1`, for which the INHIBITION is listed as -6.92%.

Turning to `Cc1nonc1CNC(=O)C(C)Oc1cccc(F)c1` (stereo not drawn), the INHIBITION was found to be -35.5%. Regarding `CCOC(=O)CCNC(=O)c1nc(OCC)ccc1Cl`, the INHIBITION is reported as 6.285%.

In the case of `CS(=O)(=O)NCc1cn2c(n1)CN(C(=O)c1ccc[nH]1)CC2`, the INHIBITION worked out at 27.3%. In the case of `CCCNC(=O)Cn1c(-n2nc(C)cc2C)nc(CCC)cc1=O`, the INHIBITION was found to be 54.2%.

Regarding `CN(CCn1cccn1)C1CCCN(Cc2noc(C3CC3)n2)C1` (stereo not drawn), the INHIBITION was found to be 39.7%.

For the molecule `CC(C)n1ncc2c1NC(=O)CC21C(=O)Nc2c(Cl)cc(Cl)cc21` (stereo not drawn), the INHIBITION worked out at -35.5%. Take `Cc1ccc(S(=O)(=O)N2CC[C@@H](O)C2)c(F)c1`: the INHIBITION is reported as 2.25%. As to `NC(=O)c1ccc(CNC2CC2)cc1`, the INHIBITION was determined as -30.1%. Take `Cc1c(CCC(=O)N2CCOC(c3cnccn3)C2)cnn1C` (stereo not drawn): the INHIBITION stood at -10.4%.

In the case of `N#Cc1ccc(NCCS(=O)(=O)N2CCc3ccccc32)nc1`, the INHIBITION worked out at 14%. On to `O=C(C1CCCOC1)N1CCN(CC(F)(F)F)c2ccccc21` (stereo not drawn), for which the INHIBITION is given as 11.3%. On to `Cc1ccc(C(=O)NS(C)(=O)=O)cc1S(C)(=O)=O`, for which the INHIBITION is 1.79%. Regarding `CC(=O)N1CCN(C(=O)C2CCN(c3cccnn3)C2)CC1` (stereo not drawn), the INHIBITION is on record as -8.12%. As to `Cc1nn(C2CCS(=O)(=O)C2)c(O)c1Cc1ccc(Br)cc1` (stereo not drawn), the INHIBITION was determined as 43.4%.

For the molecule `O=c1cc(CNS(=O)(=O)C2CC2)nc2n1CCCN(CC1CC1)C2`, the INHIBITION was 33.1%. Regarding `CC(C)NC(=O)NC[C@H]1OC[C@@H](NCc2ccccc2F)[C@@H]1O`, the INHIBITION was determined as 58.5%. The same measure for `Cc1cc(C)n(CCN2CCN(C(=O)c3ccc(Br)o3)CC2)n1`: -13.3%; for `Cc1ncsc1CCN(C)C(=O)CCc1nc2cccnc2n1C`: -51%. For the molecule `O=C([C@H]1C[C@@H]2CCN(C3CCOCC3)C[C@@H]2O1)N1CCOCC1`, the INHIBITION is -15.5%. Under `C[C@@H]1CN(CC(C)(C)N2CCOCC2)C[C@@]1(O)C1CC1` stands 54.5%; under `CCN1CCO[C@@H]2CN(C(=O)COC3CCCC3)C[C@@H]2C1`, 0.804%; under `CO[C@H]1CN(C(C)C)C[C@@H]1NC(=O)Nc1ccc(C(F)(F)F)cc1`, 40.3%.

Take `CN(Cc1ccc(-n2cccn2)cc1)c1cc(N)nc(N)n1`: the INHIBITION was found to be 82.2%. Under `CN(C)C(=O)COCc1cncc2c1CCN(Cc1ccccc1)C2` stands -45.5%. The same measure for `Cc1nccn1[C@@H]1CC[C@@H](N(C)S(=O)(=O)c2ccc(F)cc2)[C@H]1O`: -0.4%; for `CC(=O)N1CCN(Cc2ccsc2)CC2(CC(=O)N(C)C2)C1` (stereo not drawn): 16.1%; for `COc1cccc(CN2CCCC2c2cccc(F)c2)c1OC` (stereo not drawn): 1.45%. Under `Fc1ccccc1CNc1ccnc(C2CCNCC2)c1` stands 26.7%; under `COc1ccc(-c2ccc(C(=O)O)c(F)c2)c(F)c1`, 15.2%.

Take `COCCC(=O)N1CCn2c(COCC3CC3)cnc2C1C` (stereo not drawn): the INHIBITION is reported as 51.2%. Take `COc1cnc(N2CC(N3CCOCC3)C2)nc1-c1ccnn1C`: the INHIBITION is 41%.

Take `CCS(=O)(=O)N1CCc2cc(C(=O)NC)c(NCC(C)C)nc2CC1`: the INHIBITION was -9.02%.

For the molecule `CCOCc1ccc(CNc2nc(OC)ncc2Cl)cc1`, the INHIBITION was determined as 35.4%.

For the molecule `CN(Cc1csc(-c2cccs2)n1)Cc1cccnc1N`, the INHIBITION came out at 55.9%.

On to `CCc1cnc(N2C[C@@H]3C[C@H](C(=O)NC)[C@H](C2)O3)nc1`, for which the INHIBITION was -45.8%. Take `Cc1cc(CNCC2CCCN(C(=O)OC(C)(C)C)C2)no1` (stereo not drawn): the INHIBITION is 39%.

Consider `Cc1csc(N2CCN(C3CCc4ccccc4C3)CC2)n1` (stereo not drawn), for which the INHIBITION was 53%.

As to `CN(C)CCCNC(=O)c1ccc(N(C)S(C)(=O)=O)cc1Cl`, the INHIBITION was 64.1%.
